The panel holds about 79,000 compounds, 15% with a hit somewhere; the sample as a whole holds those more often. Activity calls are given as the source filed them. No stated cut-off is given here; in the data, active means growth inhibition above about 70%; inactive means the rest.
How the values were obtained:
[1] = NCI Yeast Anticancer Drug Screen. Data for the rad52 strain (AID 147);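 further: 0% = growth of vehicle-treated control cultures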; settings: S. cerevisiae rad52 mutant growth inhibition, stronger effect = higher value
Method in brief: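 The repair-mutant yeast strain was incubated with compounds, then growth was read and inhibition derived relative to vehicle.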

[2] = NCI Yeast Anticancer Drug Screen. Data for the wt1 strain (AID 149);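 further: 0% = growth of vehicle-treated wt1 cultures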; settings: S. cerevisiae wt1 strain (SPY 50644) growth inhibition, stronger effect = higher value
Method in brief: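 Yeast wt1 strain exposed to compounds; growth inhibition measured relative to vehicle-treated controls.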

[3] = NCI Yeast Anticancer Drug Screen. Data for the rad50EPP+ strain (AID 151);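 further: 0% = growth of vehicle-treated control cultures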; settings: S. cerevisiae rad50 mutant strain, stronger effect = higher value
Method in brief: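 Vehicle-normalised growth inhibition; rad50EPP+ yeast strain, altered in DNA damage repair, compound-treated.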

[4] = NCI Yeast Anticancer Drug Screen. Data for the rad50 strain (AID 155);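 further: 0% = growth of vehicle-only cultures of the same strain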; settings: S. cerevisiae rad50 strain growth inhibition, stronger effect = higher value
Method in brief: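 Yeast carrying a defined DNA repair defect were exposed to test compounds, and growth was compared with vehicle-treated controls to give percent inhibition.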

[5] = NCI Yeast Anticancer Drug Screen. Data for the mec2-1 strain (AID 157); settings: S. cerevisiae mec2-1 strain, stronger effect = higher value
Method in brief: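 Mutant yeast (mec2-1) grown with compound; growth inhibition relative to vehicle control reported.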

[6] = NCI Yeast Anticancer Drug Screen. Data for the rad14 strain (AID 159);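 further: 0% = growth of vehicle-treated control cultures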; settings: S. cerevisiae rad14 strain growth inhibition, stronger effect = higher value
Method in brief: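 Yeast cells carrying a defined DNA-repair defect were exposed to compounds, and growth inhibition was calculated relative to vehicle-treated control cultures.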

[7] = NCI Yeast Anticancer Drug Screen. Data for the sgs1 mgt1 strain (AID 161);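 further: 0% = growth of cultures given vehicle only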; settings: S. cerevisiae sgs1 mgt1 strain, stronger effect = higher value
Method in brief: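 Percent growth inhibition was derived by comparing compound-exposed mutant yeast with vehicle-exposed cultures. The strain carries alterations in DNA damage repair.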

[8] = NCI Yeast Anticancer Drug Screen. Data for the cln2 rad14 strain (AID 165);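 further: 0% = growth equal to vehicle treated cultures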; settings: S. cerevisiae cln2 rad14 strain, stronger effect = higher value
Method in brief: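 Readout is yeast growth inhibition versus vehicle-treated controls, using a strain with cln2 and rad14 alterations exposed to compound.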

[9] = NCI Yeast Anticancer Drug Screen. Data for the bub3 strain (AID 167); settings: S. cerevisiae bub3 mutant strain, stronger effect = higher value
Method in brief: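 Compounds were applied to a genetically altered yeast strain carrying a cell-cycle control defect. Growth inhibition was scored against vehicle-treated controls.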

[10] = NCI Yeast Anticancer Drug Screen. Data for the mlh1 strain (AID 171);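 further: 0% = growth of vehicle-treated control cultures of the same strain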; settings: S. cerevisiae mlh1 strain growth inhibition, stronger effect = higher value
Method in brief: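 Measured: yeast growth. Reference: vehicle-treated controls. Organism: strain with a defined alteration affecting DNA damage repair or cell cycle control, treated with compound.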

[11] = NCI Yeast Anticancer Drug Screen. Data for the sgs1 strain (AID 173);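 further: 0% = growth of vehicle-only control cultures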; settings: S. cerevisiae sgs1 mutant, stronger effect = higher value
Method in brief: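 Each compound was added to cultures of the altered yeast strain. Growth was recorded, and inhibition was derived by comparison with vehicle controls.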

[12] = NCI Yeast Anticancer Drug Screen. Data for the mlh1 rad18 strain (AID 175); settings: S. cerevisiae mlh1 rad18 strain growth inhibition, stronger effect = higher value
Method in brief: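 Genetically defined yeast (DNA repair-deficient) exposed to compounds; growth inhibition determined relative to vehicle.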

[13] = NCI Yeast Anticancer Drug Screen. Data for the rad18 strain (AID 177); settings: S. cerevisiae rad18 mutant growth inhibition, stronger effect = higher value
Method in brief: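 Vehicle-treated cultures served as the baseline for scoring compound-induced growth inhibition in DNA-repair-mutant yeast.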

[14] = NCI Yeast Anticancer Drug Screen. Data for the CLN2oe strain (AID 163);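 further: 0% = growth of vehicle-only control cultures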; settings: S. cerevisiae CLN2oe strain, stronger effect = higher value
Method in brief: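 Compounds are applied to yeast harbouring a defined cell-cycle control change; reduced growth compared with vehicle-treated controls gives the value.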

[15] = NCI Yeast Anticancer Drug Screen. Data for the wt2 strain (AID 169);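 further: 0% = growth of vehicle-treated yeast cultures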; settings: S. cerevisiae wt2 strain growth inhibition, stronger effect = higher value
Method in brief: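 Against vehicle-treated controls, the growth of yeast exposed to each compound was compared, and the inhibition was recorded.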

[16] = at 5.0 µM (retest, dose inferred, filed as 0.5)
[17] = at 50.0 µM (retest, dose inferred, filed as 5.0)

Measured: growth inhibition

CCOC(=O)C1=C(C)NC(C)=C(C(=O)OCC)C1c1cccc([N+](=O)[O-])c1
active: [1]; at 100.0 µM 73% | [2]; at 100.0 µM 88% | [4]; [17] 80% | [4]; at 50.0 µM 90.8% | [4]; at 100.0 µM 88% | [5]; [17] 76% | [5]; at 100.0 µM 83% | [6]; at 100.0 µM 88% | [9]; at 100.0 µM 73% | [10]; at 100.0 µM 86% | [11]; at 100.0 µM 86% | [12]; [17] 75% | [12]; at 50.0 µM 90.7% | [13]; at 100.0 µM 83%
inactive: [1]; at 1.2 µM -90% | [1]; at 3.7 µM -81% | [1]; at 11.0 µM -35% | [1]; at 33.0 µM 17% | [2]; at 1.2 µM -53% | [2]; at 3.7 µM -41% | [2]; at 11.0 µM -22% | [2]; at 33.0 µM 37% | [3]; at 1.2 µM -54% | [3]; at 3.7 µM -78% | [3]; at 11.0 µM -91% | [3]; at 33.0 µM -93% | [3]; at 100.0 µM -103% | [4]; at 1.2 µM -39% | [4]; at 3.7 µM 0% | [4]; [16] 34% | [4]; at 11.0 µM 31% | [4]; at 33.0 µM 65% | [5]; at 1.2 µM -36% | [5]; at 3.7 µM -16% | [5]; [16] 35% | [5]; at 11.0 µM -10% | [5]; at 33.0 µM 30% | [5]; at 50.0 µM 37.1% | [6]; at 1.2 µM -39% | [6]; at 3.7 µM -32% | [6]; at 11.0 µM -17% | [6]; at 33.0 µM 25% | [7]; [16] -15% | [7]; [17] 22% | [8]; [16] 45% | [8]; [17] 54% | [9]; at 1.2 µM -21% | [9]; at 3.7 µM -5% | [9]; [16] 29% | [9]; at 11.0 µM 4% | [9]; at 33.0 µM 22% | [9]; [17] 40% | [10]; at 1.2 µM -74% | [10]; at 3.7 µM -39% | [10]; at 11.0 µM -29% | [10]; at 33.0 µM 51% | [11]; at 1.2 µM -18% | [11]; at 3.7 µM -14% | [11]; at 11.0 µM 13% | [11]; at 33.0 µM 60% | [12]; [16] 30% | [13]; at 1.2 µM 5% | [13]; at 3.7 µM 32% | [13]; at 11.0 µM 33% | [13]; at 33.0 µM 60%

COc1ccc2c(C)cc(N/N=C/c3sccc3C)nc2c1
inactive: [1]; at 1.2 µM -31% | [1]; at 3.7 µM -45% | [1]; at 11.0 µM -35% | [1]; at 33.0 µM 29% | [1]; at 100.0 µM 18% | [2]; at 1.2 µM -30% | [2]; at 3.7 µM -32% | [2]; at 11.0 µM -15% | [2]; at 33.0 µM 63% | [2]; at 100.0 µM 66% | [3]; at 1.2 µM -11% | [3]; at 3.7 µM -10% | [3]; at 11.0 µM -4% | [3]; at 33.0 µM 24% | [3]; at 100.0 µM 21% | [4]; at 1.2 µM -15% | [4]; at 3.7 µM -25% | [4]; [16] 22% | [4]; at 11.0 µM 23% | [4]; at 50.0 µM 68.5% | [5]; at 1.2 µM -22% | [5]; at 3.7 µM -28% | [5]; [16] 12% | [5]; at 11.0 µM -8% | [5]; at 33.0 µM 57% | [5]; at 50.0 µM 50% | [5]; at 100.0 µM 46% | [6]; at 1.2 µM -53% | [6]; at 3.7 µM -27% | [6]; at 11.0 µM -10% | [6]; at 33.0 µM 35% | [6]; at 100.0 µM 31% | [7]; [16] 19% | [7]; [17] 8% | [14]; at 1.2 µM -6% | [14]; at 3.7 µM -9% | [14]; at 11.0 µM 0% | [14]; at 33.0 µM 65% | [14]; at 100.0 µM 56% | [8]; [16] 4% | [8]; [17] -26% | [8]; at 50.0 µM 45.8% | [9]; at 1.2 µM -11% | [9]; at 3.7 µM 10% | [9]; [16] 13% | [9]; at 11.0 µM -7% | [9]; [17] -26% | [9]; at 50.0 µM 45.1% | [15]; at 1.2 µM 13% | [15]; at 3.7 µM -6% | [15]; at 11.0 µM 24%
active: [4]; at 33.0 µM 80% | [4]; [17] 92% | [4]; at 100.0 µM 73% | [5]; [17] 92% | [7]; at 50.0 µM 80.3% | [9]; at 33.0 µM 88% | [9]; at 100.0 µM 82% | [15]; at 33.0 µM 78% | [15]; at 100.0 µM 73%

— PubChem BioAssay (NCI)
